Experimental data from PubChem BioAssay.
Calls of active or inactive are those of the source.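 How the source made its calls: active means inhibition above the hit cutoff set in the earlier primary screen (cut at about 27% in these data); inactive means the rest.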

target: Protein phosphatase methylesterase 1 (Homo sapiens) (UniProt Q9Y570); test: human PME-1 methylesterase inhibition confirmation – biochemical, fluorescence polarization, FP-Rh probe, triplicate (AID 2171); details: recombinant PME-1, FP-Rh probe fluorescence polarization; at 5.9 µM; stronger effect = higher value;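 further: 0% = enzyme with DMSO and 100% = wells lacking PME-1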
Sequence (Q9Y570 whole entry, looked up): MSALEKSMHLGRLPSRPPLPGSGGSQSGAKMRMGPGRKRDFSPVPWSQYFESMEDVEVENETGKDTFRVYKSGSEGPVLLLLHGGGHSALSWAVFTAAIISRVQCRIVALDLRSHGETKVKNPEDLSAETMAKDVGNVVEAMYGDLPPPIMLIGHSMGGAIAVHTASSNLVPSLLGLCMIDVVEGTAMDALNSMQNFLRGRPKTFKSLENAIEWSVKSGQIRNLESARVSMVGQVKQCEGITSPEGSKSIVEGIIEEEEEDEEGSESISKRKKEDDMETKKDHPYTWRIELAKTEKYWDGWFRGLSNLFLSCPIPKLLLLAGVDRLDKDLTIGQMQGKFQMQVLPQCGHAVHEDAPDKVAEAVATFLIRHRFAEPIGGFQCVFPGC

inhibition, active:
Cc1nc(S/C(=C/c2ccc(-c3cc(Cl)ccc3C)o2)C(=O)O)n[nH]1 26.7%
O=c1[nH][nH]c2cc(=O)n(-c3cccc(C(F)(F)F)c3)nc12 28.5%
CCN1C(=O)/C(=C2/Sc3ccccc3N2CC)S/C1=N\c1ncn[nH]1 42.6%
N#Cc1c(N)nc2c3c(sc(=N)c2c1N)NC(=O)CC3c1c(F)cccc1Cl (stereo not given) 38.2%
Cc1ccc(C)c(NC(=O)COC(=O)c2cccc3c2C(=O)c2ccccc2C3=O)c1 92.7%
O=C(O)COc1ccccc1/C=N/Nc1ccc(S(=O)(=O)Nc2ccc(Cl)cc2)cc1[N+](=O)[O-] 62.7%
N#C/C(N=Nc1ccccc1O)=N\Nc1ccccc1O 53.1%
Cc1[nH]c2ccccc2c1/C=C/c1nc2ccccc2c(=O)n1CCO 68.3%
Cc1[nH]c(N=Nc2ccccc2)nc1N=Nc1ccccc1 55.2%
Oc1c(Br)cc(Br)cc1CNc1cnc2ccccc2c1 34.8%
Cc1ccc(C(=O)O)cc1N1C(=O)c2cccc3c([N+](=O)[O-])ccc(c23)C1=O 38.7%
CCCCCCCCCCCCCCCC[n+]1ccc(/C=N/O)cc1 60.4%
CCc1nnc(NC(=O)c2sc3nc4cc(C)ccc4cc3c2N)s1 31.8%
CCn1cc(C(=O)NCCCN2CC(C)CC(C)C2)c(=O)c2cc(S(=O)(=O)N(C)C3CCCCC3)ccc21 (stereo not given) 35.6%
Cc1ccc2[nH]c(C)c(/C=N/Nc3nc4ccccc4s3)c2c1 41.1%
Cc1cc(NS(=O)(=O)c2ccc(Nc3nc(-c4sc(NC(=O)c5ccccc5)nc4C)cs3)cc2)no1 70.6%
Cc1cc(-c2ccccc2)nc(N/N=C/c2ccc(O)cc2O)n1 70.4%
COc1ccc2nc(N3C(=O)/C(=C/c4ccccc4)NC3=S)sc2c1 43.3%
Brc1csc(/C=N/Nc2nc3ccccc3s2)c1 45.3%
CC1=NN(c2ccccc2)C(=O)C1N=Nc1cccc(O)c1 (stereo not given) 28.1%
C/C(=N\Nc1ccc(C(=O)O)cc1)c1ccc2c(c1)Nc1ccccc1S2 30.5%
CCCCNc1c2c3c(cccc3n(C)c1=O)C(=O)c1ccccc1-2 71.1%

inhibition, inactive:
CCN(CC)S(=O)(=O)c1ccc(Cl)c(NC(=O)COC(=O)c2ccc(O)cc2)c1 24.9%
CCOc1cccc(/C=N/NC(=S)Nc2cc(S(=O)(=O)N3CCOCC3)ccc2N2CCOCC2)c1O 25.1%
COc1ccc(/C=N/Nc2snc(SC)c2C#N)cc1OC 24.9%
Cc1ccc(-c2csc(-c3c[nH]c4ccccc34)n2)cc1 11.1%
Nc1nonc1N/N=C/c1c(O)ccc2ccccc12 23.6%
COC(=O)c1ccc(Sc2ccccc2NS(=O)(=O)c2ccc(C)cc2)nc1 25.9%
Cc1ccc(S(=O)(=O)c2nnn3c2nc(N2CCOCC2)c2ccccc23)c(C)c1 21.9%
N#CC/C(N)=N/Nc1nc2ccccc2nc1Cc1ccccc1 -1.36%
O=C(N/N=C/c1c(Cl)[nH]c2ccccc12)c1ccc2c(c1)OCCO2 20.6%
COc1ccccc1-c1sc2ccccc2c1-c1ccc(C(C)=O)cc1 -9.37%
Cc1cccc(NC(=O)CN2C(=O)S/C(=C\c3ccc(O)c([N+](=O)[O-])c3)C2=O)c1 24.7%
CC(C)(C)c1ccc(NC(=O)C2=CC=CN3CCS(=O)(=O)N=C23)cc1 9.34%
CN(C)S(=O)(=O)c1ccc(-c2csc(N/N=C/c3ccc(O)cc3)n2)cc1 25%
COc1ccc2c(Cl)c(C(=O)N/N=C/c3c(C)[nH]c4ccccc34)sc2c1 18.5%
Cc1ccc(NS(=O)(=O)c2cccc(C(=O)N3CCN(c4ncccn4)CC3)c2)cc1 9.07%
Cc1[nH]c2ccccc2c1N=Nc1ccccc1C(=O)O 20.8%
CCOc1ccc(N=C/C=C/c2ccccc2)c(O)c1 9.57%
O=C(COC(=O)CCCN1C(=O)c2cccc3cccc(c23)C1=O)Nc1ccc(Cl)cc1 22.7%
